# From PubChem
# In the library only some 10% were active in any assay of this set; here they are far more common.
# hNpr1 antagonist = blocks ANP-stimulated signaling of human Npr1 receptor; HEK293 hNpr1 GloSensor cGMP, ANP-stimulated luminescence; Potency, µM (top dose mostly 46.3 µM), without a hit: top-dose activity change, negative = inhibition, most hits filed as inhibitors; 76,000 compounds, 1.6% hits; P16066; calls by dose curve; also: % is scaled to controls: 0 for no effect and ±100 for the full control effect; nearly all actives have a fitted effect of over 60% in size
#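 HEK293 cells stably expressing human Npr1 and cGMP GloSensor pGS-40F, loaded 2 h with 2% GloSensor reagent, given compound 30 min at room temperature. Luminescence read before and 20 min after 0.1 nM hNppA.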
# GPT2 inhibitor = blocks human glutamate pyruvate transaminase 2. Q8TD30. Recombinant GPT2, coupled pyruvate oxidase/HRP Amplex Red fluorescence. Potency, µM (top dose mostly 57.7 µM), for the others: at the highest dose activity change, negative = inhibition, actives largely listed as inhibitors. 100,000 compounds, 0.25% hits; also: % is scaled to controls: 0 for no effect and ±100 for the full control effect; nearly all actives have a fitted effect of over 60% in size
# Target sequence (Q8TD30 whole entry, looked up): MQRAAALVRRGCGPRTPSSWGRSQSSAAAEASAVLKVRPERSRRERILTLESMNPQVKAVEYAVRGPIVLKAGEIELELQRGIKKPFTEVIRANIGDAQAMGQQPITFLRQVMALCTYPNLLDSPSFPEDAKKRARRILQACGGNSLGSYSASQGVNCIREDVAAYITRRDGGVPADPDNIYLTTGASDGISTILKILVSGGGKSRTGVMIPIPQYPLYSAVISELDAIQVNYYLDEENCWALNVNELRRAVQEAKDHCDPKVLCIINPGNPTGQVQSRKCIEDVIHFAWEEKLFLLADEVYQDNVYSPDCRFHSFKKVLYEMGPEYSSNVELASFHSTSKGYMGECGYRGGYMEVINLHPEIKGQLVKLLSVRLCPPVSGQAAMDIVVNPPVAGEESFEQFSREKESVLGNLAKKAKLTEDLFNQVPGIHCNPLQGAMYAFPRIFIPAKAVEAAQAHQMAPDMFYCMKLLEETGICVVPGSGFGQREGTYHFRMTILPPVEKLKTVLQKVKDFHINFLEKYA
#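 Recombinant GPT2 (10ng/uL) with 250uM a-KG and 2mM L-alanine, 30 min at room temperature, in HEPES pH 7.5 buffer. Pyruvate detected by pyruvate oxidase/HRP/Amplex Red fluorescence after 30 min in the dark; AOA (50uM) as positive control.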
# FLuc inh-1 = Photinus pyralis luciferase inhibition. P08659. purified P. pyralis luciferase, luminescence, biochemical. Potency, µM (doses to about 115 µM), usual class: inhibitors. 76,000 compounds, 2.5% hits. AID 1347043; also: % is scaled to controls: 0 for no effect and ±100 for the full control effect; nearly all actives have a fitted effect of over 65% in size
#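 Luminescence read by CCD imaging after purified firefly luciferase (10nM final) was added to substrate buffer holding 10uM D-luciferin and 10uM ATP, pH 7.5, pre-dosed with compound.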
# HEK293 tox = cytotoxic compounds in HEK 293 cells | Potency, µM (titrated, usually from 115 µM), inactives show at the top dose activity change, negative = cytotoxicity, actives largely listed as inhibitors | HEK 293 viability, ATP luminescence (CellTiter-Glo), 48-72 h | 94,000 compounds, 6.6% hits; also: % is scaled to controls: 0 for no effect and ±100 for the full control effect; nearly all actives have a fitted effect of over 60% in size
#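 qHTS cytotoxicity; HEK 293, 250 cells/well; compound pinned; 48 or 72 hr, 37 degree Celsius, 5% CO2, 95% humidity; CellTiter-Glo, 10 min RT; luminescence (ATP).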
# 3T3 cytotox = NIH 3T3 cell cytotoxicity. NIH 3T3 viability, CellTiter-Glo ATP luminescence, 48-72 h. Potency, µM (doses to about 96.7 µM), for the others: top-dose activity change, negative = cytotoxicity, actives largely listed as inhibitors. 94,000 compounds, 4.3% hits; also: % is scaled to controls: 0 for no effect and ±100 for the full control effect; nearly all actives have a fitted effect of over 55% in size
#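 Luminescent ATP readout (CellTiter-Glo, 10 min RT) after 48 or 72 hr compound exposure of NIH 3T3 cells seeded at 400 cells/well in 1536-well format; quantitative HTS.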
# FLuc SDR no ATP = firefly luciferase binding stabilization, ATP absent; shares compounds with FLuc inh-1; Purified FLuc-C-HiBiT, Nano-Glo HiBiT luminescence, no ATP; Potency, µM (doses to about 32.7 µM), inactives show at the top dose activation (signal gain), usual class: activators; 1,300 compounds, 7.8% hits; also: nearly all actives have a fitted effect of over 55% in size
# FLuc SDR ATP = binders stabilizing firefly luciferase, plus ATP; shares compounds with FLuc inh-1; purified FLuc-C-HiBiT + ATP, HiBiT complementation luminescence; Potency, µM (highest dose often 32.7 µM), for the others: at the highest dose activation (gain of signal), most hits filed as activators; 1,300 compounds, 8.7% hits; AID 1963319;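 also: signal reports ligand binding via conformational change of the enzyme rather than luciferase catalysis; % of control where 0% means no effect; nearly all actives have a fitted effect of over 55% in size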
# FLuc inh-2 = firefly luciferase enzyme inhibition; AID 1963320; shares compounds with FLuc inh-1; 1,300 compounds, 42% hits; Potency, µM (highest dose often 32.7 µM), for inactives: at the top dose activity change, negative = inhibition, actives largely listed as inhibitors; purified FLuc-C-HiBiT enzyme, luciferin luminescence; also: % is scaled to controls: 0 for no effect and ±100 for the full control effect; nearly all actives have a fitted effect of over 70% in size
# The depositor's hits bear a star; i = inactive; ? = inconclusive; . = no result given; [ ] = another dose, or the depositor's remark. Unless noted, calls follow the shape of the dose curve; as a rule, active = well fitted curve in the direction sought with a large enough effect; inconclusive = small, poorly fitted or top-dose-only effect, or another doubt; inactive = no such curve, though single readings can be large; an effect the other way counts as inactive or inconclusive. Potency is read from the fitted curve at half-maximal effect.
SMILES,hNpr1 antagonist,GPT2 inhibitor,FLuc inh-1,HEK293 tox,3T3 cytotox,FLuc SDR no ATP,FLuc SDR ATP,FLuc inh-2
CCOc1ccccc1C1NC(=O)N(CC(=O)Nc2ccc(C)c(Cl)c2)C2=C1C(=O)OC2 (stereo not given),-22%,-1%,?,?,?,.,.,.
COc1cccc(-c2ccc(CN3CCCC3C(=O)NCC(F)F)cc2)c1 (stereo not given),.,3%,.,?,?,.,.,.
Cc1ccc(-n2ncc3c(N4CCCCC4)ncnc32)cc1,.,.,.,.,.,1.8µM*,1.1µM*,0.2µM*
O=C(N[C@H]1C[C@@H]2C(=O)N[C@H]3CCN(C(=O)c4cccs4)[C@@H]3C(=O)N2C1)C1CCCC1,2%[70.6 µM],3%[88.5 µM],i,3%[172 µM],i,.,.,.
COc1cncc(Nc2cnc3ccc(N(C)Cc4ccc(F)cc4)nn23)c1,?,?,i,?,?,.,.,.
CC(C)(C)CN1CCNc2cc(Nc3cccnc3)ncc2C1,-1%[70.6 µM],i,1.6µM*,-39%[172 µM],?,?,?,6.4µM*
COc1ccc(CCc2nnc3n2CCCC3)cc1,-8%,i,i,8%,-11%,.,.,.
COc1ccc(CCC(=O)N2C[C@@H](C(N)=O)[C@H](c3nc(C)no3)C2)cc1OC,5%,1%,i,-5%,-9%,.,.,.
Cc1cccc(-c2cccc(CCOc3cnc4c(ccn4CC(=O)O)c3)c2)c1,0%[70.6 µM],?,i,?,?,.,.,.
O=C1Cc2c(-c3ccccc3OCc3ccccc3)n[nH]c2CN1CCOc1ccccc1,-18%,-5%,i,?,?,.,.,.
O=C(C1CCCN1C(=O)c1ccc(Cl)nc1)N1CCCC(c2nc3ncccc3[nH]2)C1 (stereo not given),.,2%,.,0%,-9%,.,.,.
Cc1ccc(-n2ncc3c(NC4CCCCC4)ncnc32)cc1C,.,.,.,.,.,27%,?,1.8µM*
CC(C)(C)CN1CCNc2cc(Nc3ccccc3)ncc2C1,?,?,2.2µM*,?,50µM*,?,17%[49.3 µM],7.2µM*
O=C(NC1CCCC1)N1CCN(C(=O)c2nc3cccnc3n(Cc3ccccc3)c2=O)CC1,.,-1%,.,i,-27%,.,.,.
O=C(Nc1ccc(F)c(Cl)c1)C1CCN(C(=O)c2ncn3c2COC(c2ccccc2)C3)CC1 (stereo not given),?,i,1.8µM*,7%,i,13%,0.7µM*,0.99µM*
Cc1ccc(-n2nc(C)c([C@@H]3C=C[C@@H](NC(=O)COCC(=O)O)C3)c2C)cc1Cl,0%[70.6 µM],-22%[88.5 µM],35µM*,-20%[172 µM],-23%[174 µM],10%[49.3 µM],9%[49.3 µM],-1%[49.3 µM]
CCc1noc(CC2CCOC3(CCN(S(=O)(=O)c4ccc(Cl)cc4)CC3)C2)n1 (stereo not given),?,3%,i,?,?,.,.,.
CCOc1ccccc1C1NC(=O)N(CC(=O)Nc2ccc(F)cc2)C2=C1C(=O)OC2 (stereo not given),-12%,-9%,i,-18%,?,.,.,.
O=C(C1CN(C2CCCCC2)C(=O)N1)N1CCN(Cc2ccccc2)CC1 (stereo not given),.,1%,.,3%,-12%,.,.,.
Cc1ccc(-n2nc(C)c([C@H]3C=C[C@@H](OC(=O)Nc4cccc(C(F)(F)F)c4)C3)c2C)cc1Cl,?,-9%,11µM*,32µM*,?,14%,12%,-9%
